Here are results for six compounds from ChEMBL document CHEMBL1961873, “Compounds: GSK PKIS; Assays: Nanosyn kinase panel” (2012).

Assay [1] addresses T1, 3-phosphoinositide-dependent protein kinase 1 (Homo sapiens) (UniProt O15530).
T1 sequence (whole entry): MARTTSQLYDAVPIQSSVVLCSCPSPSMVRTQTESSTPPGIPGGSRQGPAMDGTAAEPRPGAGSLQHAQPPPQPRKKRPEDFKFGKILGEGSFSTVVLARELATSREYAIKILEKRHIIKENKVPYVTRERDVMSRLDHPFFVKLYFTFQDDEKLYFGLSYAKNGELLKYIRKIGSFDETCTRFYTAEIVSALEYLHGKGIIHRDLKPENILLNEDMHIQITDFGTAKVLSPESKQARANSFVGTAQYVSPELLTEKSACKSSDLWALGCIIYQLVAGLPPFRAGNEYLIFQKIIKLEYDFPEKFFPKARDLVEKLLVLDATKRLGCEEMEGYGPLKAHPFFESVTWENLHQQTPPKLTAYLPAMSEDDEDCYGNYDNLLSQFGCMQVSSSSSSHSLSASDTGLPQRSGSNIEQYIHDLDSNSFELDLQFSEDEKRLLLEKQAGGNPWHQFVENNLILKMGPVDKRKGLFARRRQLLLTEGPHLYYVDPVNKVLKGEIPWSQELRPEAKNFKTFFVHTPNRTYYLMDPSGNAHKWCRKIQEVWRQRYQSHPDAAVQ
The following applies: at 0.1 µM.

Assay [2] addresses cAMP-dependent protein kinase catalytic subunit alpha (Homo sapiens) (UniProt P17612). The settings on record: at 0.1 µM.
For assay [3] the target is unchanged. The following applies: at 1 µM.
Assay [4] concerns the target Protein kinase C alpha type (Homo sapiens) (UniProt P17252). The following applies: at 0.1 µM.
Assay [5] shares this target. The settings on record: at 1 µM.
For assay [6], the target named is Protein kinase C beta type (Homo sapiens) (UniProt P05771). The settings on record: at 0.1 µM.
Chain of Protein kinase C beta type (Homo sapiens) (P05771 2-671 limits assumed): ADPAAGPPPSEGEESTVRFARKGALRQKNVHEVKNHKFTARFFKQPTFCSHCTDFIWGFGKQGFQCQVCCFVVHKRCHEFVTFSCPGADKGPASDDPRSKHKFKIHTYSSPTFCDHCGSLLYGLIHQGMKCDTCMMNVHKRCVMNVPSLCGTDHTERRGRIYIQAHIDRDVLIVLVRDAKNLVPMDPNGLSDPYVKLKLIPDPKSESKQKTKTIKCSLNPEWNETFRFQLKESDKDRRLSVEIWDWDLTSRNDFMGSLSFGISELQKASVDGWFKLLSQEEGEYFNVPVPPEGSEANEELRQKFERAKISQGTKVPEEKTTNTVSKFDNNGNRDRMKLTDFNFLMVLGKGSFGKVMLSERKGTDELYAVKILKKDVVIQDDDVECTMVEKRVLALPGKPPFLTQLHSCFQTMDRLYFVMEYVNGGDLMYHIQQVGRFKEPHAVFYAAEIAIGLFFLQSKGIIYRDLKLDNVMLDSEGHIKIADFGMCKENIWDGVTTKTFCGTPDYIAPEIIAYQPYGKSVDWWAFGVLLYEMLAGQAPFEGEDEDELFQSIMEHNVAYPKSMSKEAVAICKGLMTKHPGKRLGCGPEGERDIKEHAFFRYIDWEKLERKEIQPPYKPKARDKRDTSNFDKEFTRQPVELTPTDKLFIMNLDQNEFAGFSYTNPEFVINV
Assay [7] shares this target. The settings on record: at 1 µM.
The target of assay [8] is Protein kinase C eta type (Homo sapiens) (UniProt P24723). The settings on record: at 0.1 µM.
Chain of Protein kinase C eta type (Homo sapiens) (P24723 whole entry): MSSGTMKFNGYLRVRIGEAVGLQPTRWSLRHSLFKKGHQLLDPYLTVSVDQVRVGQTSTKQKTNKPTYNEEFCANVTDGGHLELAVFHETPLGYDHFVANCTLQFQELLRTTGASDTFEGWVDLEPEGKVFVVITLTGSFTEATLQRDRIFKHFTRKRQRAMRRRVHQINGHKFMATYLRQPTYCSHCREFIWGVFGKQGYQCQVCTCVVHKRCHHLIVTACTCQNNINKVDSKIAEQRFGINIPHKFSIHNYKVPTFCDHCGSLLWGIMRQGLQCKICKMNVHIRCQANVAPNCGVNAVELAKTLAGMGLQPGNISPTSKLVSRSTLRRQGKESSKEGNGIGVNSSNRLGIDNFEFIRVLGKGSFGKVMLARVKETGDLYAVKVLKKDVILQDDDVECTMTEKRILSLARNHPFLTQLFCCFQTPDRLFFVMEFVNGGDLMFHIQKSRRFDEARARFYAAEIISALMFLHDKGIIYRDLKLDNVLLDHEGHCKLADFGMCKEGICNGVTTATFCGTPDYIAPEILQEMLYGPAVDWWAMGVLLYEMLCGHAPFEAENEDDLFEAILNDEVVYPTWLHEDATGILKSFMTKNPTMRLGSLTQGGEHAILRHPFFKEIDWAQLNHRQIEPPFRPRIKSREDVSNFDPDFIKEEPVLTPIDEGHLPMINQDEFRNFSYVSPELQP
Assay [9] shares this target. The following applies: at 1 µM.
For assay [10], the target named is Protein kinase C gamma type (Homo sapiens) (UniProt P05129). The settings on record: at 0.1 µM.
For assay [11] the target is unchanged. The following applies: at 1 µM.
Assay [12] concerns the target T2, Protein kinase C iota type (Homo sapiens) (UniProt P41743).
T2 sequence (whole entry): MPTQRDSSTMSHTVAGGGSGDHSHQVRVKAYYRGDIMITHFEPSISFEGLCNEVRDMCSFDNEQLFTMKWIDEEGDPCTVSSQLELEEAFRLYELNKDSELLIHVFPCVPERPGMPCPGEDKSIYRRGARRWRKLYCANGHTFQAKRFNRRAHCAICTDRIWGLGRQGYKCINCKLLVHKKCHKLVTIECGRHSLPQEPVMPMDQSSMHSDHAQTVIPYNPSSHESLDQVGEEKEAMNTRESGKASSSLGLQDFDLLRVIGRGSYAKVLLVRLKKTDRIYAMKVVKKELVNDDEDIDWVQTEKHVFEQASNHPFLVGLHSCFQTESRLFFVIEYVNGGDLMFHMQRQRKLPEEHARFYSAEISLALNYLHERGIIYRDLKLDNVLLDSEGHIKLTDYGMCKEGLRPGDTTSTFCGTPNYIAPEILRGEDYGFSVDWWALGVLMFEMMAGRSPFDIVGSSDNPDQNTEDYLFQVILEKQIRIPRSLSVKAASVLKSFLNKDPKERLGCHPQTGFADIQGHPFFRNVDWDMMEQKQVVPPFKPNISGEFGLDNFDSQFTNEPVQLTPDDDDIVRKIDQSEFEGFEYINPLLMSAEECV
The settings on record: at 0.1 µM.

The target in assay [13] is T2, Protein kinase C iota type (Homo sapiens). The settings on record: at 1 µM.
Assay [14] addresses Protein kinase C theta type (Homo sapiens) (UniProt Q04759). The following applies: at 0.1 µM.
For assay [15] the target is unchanged. The settings on record: at 1 µM.
Assay [16] has as its target Protein kinase C beta type (Homo sapiens) (UniProt P05771). The following applies: at 0.1 µM. The source holds these as a separate data set.
Assay [17] shares this target. The following applies: at 1 µM. This is another data set of the same source.
Assay [18] has as its target T3, Serine/threonine-protein kinase D1 (Homo sapiens) (UniProt Q15139).
T3 sequence (whole entry): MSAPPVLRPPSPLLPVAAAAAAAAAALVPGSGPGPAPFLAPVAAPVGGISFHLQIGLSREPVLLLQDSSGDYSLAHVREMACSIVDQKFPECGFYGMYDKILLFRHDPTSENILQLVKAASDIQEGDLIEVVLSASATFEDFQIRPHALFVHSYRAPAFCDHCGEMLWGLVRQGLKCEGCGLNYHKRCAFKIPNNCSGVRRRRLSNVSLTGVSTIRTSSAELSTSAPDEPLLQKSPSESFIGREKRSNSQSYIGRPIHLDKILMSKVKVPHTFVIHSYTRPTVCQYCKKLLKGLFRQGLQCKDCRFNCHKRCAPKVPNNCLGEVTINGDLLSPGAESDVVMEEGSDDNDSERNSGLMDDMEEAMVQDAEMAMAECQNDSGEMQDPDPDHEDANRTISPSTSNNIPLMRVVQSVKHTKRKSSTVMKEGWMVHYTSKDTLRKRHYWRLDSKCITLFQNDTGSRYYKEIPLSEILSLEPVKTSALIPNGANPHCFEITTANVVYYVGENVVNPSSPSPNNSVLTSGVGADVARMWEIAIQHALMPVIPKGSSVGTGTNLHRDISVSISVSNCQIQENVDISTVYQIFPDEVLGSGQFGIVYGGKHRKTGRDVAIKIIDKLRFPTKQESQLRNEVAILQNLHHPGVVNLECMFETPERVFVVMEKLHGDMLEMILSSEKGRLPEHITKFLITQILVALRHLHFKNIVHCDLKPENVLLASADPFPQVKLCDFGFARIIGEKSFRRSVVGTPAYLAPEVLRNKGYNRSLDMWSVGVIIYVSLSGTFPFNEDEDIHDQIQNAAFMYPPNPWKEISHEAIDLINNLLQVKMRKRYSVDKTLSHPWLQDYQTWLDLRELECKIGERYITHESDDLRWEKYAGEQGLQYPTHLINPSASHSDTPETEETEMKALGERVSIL
The following applies: at 0.1 µM.

For assay [19], the target named is T3, Serine/threonine-protein kinase D1 (Homo sapiens). The following applies: at 1 µM.
In assay [20] the target is T4, Serine/threonine-protein kinase D2 (Homo sapiens) (UniProt Q9BZL6).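 Also: reported percent inhibition values are means, part of the GSK PKIS kinase panel screen.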
T4 sequence (whole entry): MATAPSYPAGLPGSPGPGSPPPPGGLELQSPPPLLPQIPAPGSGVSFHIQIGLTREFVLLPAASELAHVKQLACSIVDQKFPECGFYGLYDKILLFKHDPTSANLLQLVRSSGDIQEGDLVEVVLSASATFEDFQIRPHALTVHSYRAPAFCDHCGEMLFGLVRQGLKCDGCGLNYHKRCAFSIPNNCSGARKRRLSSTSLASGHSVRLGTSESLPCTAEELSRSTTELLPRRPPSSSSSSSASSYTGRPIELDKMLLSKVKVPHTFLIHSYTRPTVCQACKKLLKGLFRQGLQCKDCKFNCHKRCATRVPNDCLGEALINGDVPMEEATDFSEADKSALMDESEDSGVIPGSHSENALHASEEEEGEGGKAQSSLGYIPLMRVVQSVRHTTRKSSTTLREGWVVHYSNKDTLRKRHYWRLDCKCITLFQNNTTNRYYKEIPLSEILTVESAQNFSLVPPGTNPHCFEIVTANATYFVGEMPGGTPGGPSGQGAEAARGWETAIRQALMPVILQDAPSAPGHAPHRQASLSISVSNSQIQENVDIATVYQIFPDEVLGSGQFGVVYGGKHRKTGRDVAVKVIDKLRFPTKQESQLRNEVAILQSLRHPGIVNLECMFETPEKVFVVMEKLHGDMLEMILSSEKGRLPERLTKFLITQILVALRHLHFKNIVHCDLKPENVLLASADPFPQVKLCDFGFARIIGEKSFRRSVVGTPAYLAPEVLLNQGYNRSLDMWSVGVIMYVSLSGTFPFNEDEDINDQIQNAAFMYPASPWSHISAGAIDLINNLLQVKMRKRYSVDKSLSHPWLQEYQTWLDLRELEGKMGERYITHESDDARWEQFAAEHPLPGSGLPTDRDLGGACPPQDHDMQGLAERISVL
The following applies: at 0.1 µM.

Chain of Protein kinase C theta type (Homo sapiens) (Q04759 whole entry, looked up): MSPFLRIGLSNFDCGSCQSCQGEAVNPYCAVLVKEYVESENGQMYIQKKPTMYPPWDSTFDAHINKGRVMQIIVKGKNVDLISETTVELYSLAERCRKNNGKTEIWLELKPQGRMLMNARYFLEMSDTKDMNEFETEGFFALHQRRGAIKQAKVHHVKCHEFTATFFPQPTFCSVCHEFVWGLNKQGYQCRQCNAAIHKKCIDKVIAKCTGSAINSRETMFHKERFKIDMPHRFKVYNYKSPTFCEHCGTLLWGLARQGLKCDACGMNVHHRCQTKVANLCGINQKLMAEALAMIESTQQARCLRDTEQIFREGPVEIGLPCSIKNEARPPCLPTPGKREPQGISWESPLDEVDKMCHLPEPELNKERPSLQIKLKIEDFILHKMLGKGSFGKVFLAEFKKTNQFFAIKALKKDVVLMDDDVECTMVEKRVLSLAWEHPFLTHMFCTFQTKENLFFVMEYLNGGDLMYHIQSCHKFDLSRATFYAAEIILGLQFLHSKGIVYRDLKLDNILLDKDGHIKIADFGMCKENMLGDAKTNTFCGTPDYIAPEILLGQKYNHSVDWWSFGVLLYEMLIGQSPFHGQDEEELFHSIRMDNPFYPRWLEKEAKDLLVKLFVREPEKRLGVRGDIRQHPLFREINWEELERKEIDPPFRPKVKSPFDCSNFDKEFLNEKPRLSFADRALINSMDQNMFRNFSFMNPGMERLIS

Regarding `Cc1ccc(NC(=O)c2ccnc(N3CCCC3)c2)cc1-c1ccc(C(=O)NCC2CC2)cc1`, the inhibition was 2.23% in assay [1]; -2.06% in [2]; -0.65% in assay [3]; -2.31% in assay [4]; -0.77% in assay [5]; 0.1% in assay [6]. The inhibition was -1.68% in assay [7]; 5.39% in assay [8]; 2.22% in assay [9]; 1.09% in [10]; 2.77% in assay [11]; 2.01% in [12]. The inhibition was determined as 3.68% in [13]; 1.28% in assay [14]; 3.17% in assay [15]; 1.24% in assay [16]; 2.94% in assay [17]; 3.07% in assay [18]. Further, the inhibition is 9.98% in assay [19] and 2.95% in [20].

`CCn1c(-c2nonc2N)nc2cncc(C(=O)N3CC[C@H](N)C3)c21`: the inhibition in [1] was 9.36%; in assay [2], 49.1%; in assay [3], 82.2%; in [4], 5.69%; in assay [5] it was 45.5%; in assay [6] it was 43.9%. For the same compound, the inhibition was found to be 74.5% in assay [7]; 51.2% in [8]; 88.3% in assay [9]; 6.77% in [10]; 41.1% in assay [11]; 8.94% in [12]. Moreover, the inhibition worked out at 40% in assay [13]; 5.26% in assay [14]; 23.8% in assay [15]; 11.4% in assay [16]; 45.6% in assay [17]; 4.56% in assay [18]. Further, the figures for the inhibition in assay [19] and in assay [20] were 9.27% and 6.65%, respectively.

Turning to `Nc1ncnc2occ(-c3ccc(NC(=O)Nc4cc(C(F)(F)F)cc(C(F)(F)F)c4)cc3)c12`, the inhibition in [1] was 1.59%; in assay [2], 0.91%; in assay [3], 0.7%; in assay [4] it was 0.06%; in assay [5], 0.45%; in assay [6], -0.8%. Also, the inhibition is -1.24% in assay [7]; 1.47% in [8]; -0.03% in [9]; 3.16% in assay [10]; -0.32% in [11]; 0.16% in assay [12]. Besides, the inhibition in assay [13] is 2.82%; in [14] it was 0.72%; in assay [15], -1.36%; in [16], 0.68%; in assay [17], 0.44%; in assay [18] it was 1.17%. For the same compound, the inhibition stood at 1.94% in assay [19] and 1.61% in assay [20].

For `CCn1c(-c2nonc2N)nc2c(C#CC(C)(C)O)nc(OC[C@@H](N)c3ccccc3)cc21`, the inhibition in [1] is 0.47%; in assay [2], 77.5%; in assay [3], 79.3%; in assay [4] it was -2.77%; in assay [5], 8.94%; in assay [6] it was 6.21%. Moreover, the inhibition came out at 36% in assay [7]; 81.4% in assay [8]; 96.8% in [9]; 8.95% in [10]; 45.3% in assay [11]; 1.26% in [12]. In addition, the inhibition in assay [13] is 0.8%; in assay [14], 11.9%; in assay [15], 52.5%; in [16] it was 3.74%; in [17] it was 23.1%; in [18], -0.47%. For the same compound, the inhibition in assay [19] is 9.57%; in [20] it was -0.26%.

Take `COc1cc2ncn(-c3cc(O[C@H](C)c4ccccc4Cl)c(C(N)=O)s3)c2cc1OC`: the inhibition in assay [1] is 2.16%; in assay [2], 2.29%; in [3], 1.54%; in [4] it was -0.04%; in [5] it was 0.09%; in assay [6], 3.14%. The inhibition in assay [7] turned out to be 5.95%; in [8] it was 4.41%; in assay [9], 4.05%; in [10], 3.01%; in assay [11], 4.01%; in assay [12] it was 2.97%. Moreover, the inhibition in assay [13] came out at 0.22%; in assay [14] it was 3.41%; in assay [15] it was 4.9%; in assay [16], 2.75%; in [17], 3.52%; in assay [18], 1.04%. Also, the figures for the inhibition in assay [19] and in assay [20] were 3.84% and 2.69%, respectively.

Regarding `O=C1NC(=O)C(N2CCc3ccccc32)=C1c1ccc(Cl)cc1`, the inhibition is 1.64% in assay [1]; 1.84% in assay [2]; 1.95% in assay [3]; 0.86% in [4]; 1.6% in assay [5]; -0.46% in assay [6]. Moreover, the inhibition came out at 0.52% in assay [7]; 0.02% in [8]; 3.59% in assay [9]; 5.52% in [10]; 2.33% in assay [11]; 1.4% in assay [12]. Further, the inhibition was 3.19% in assay [13]; 2.06% in assay [14]; 1.93% in assay [15]; 1.71% in [16]; 1.65% in assay [17]; 3.74% in assay [18]. Moreover, the inhibition in [19] stood at 5.59%; in assay [20] it was 4.57%.

As a reminder, the inhibition is the relative decrease from the control value, in per cent.
